# KB-3-1 cytotox: KB-3-1 parental cell cytotoxicity | Potency, µM (doses to about 46.1 µM), most hits filed as cytotoxic | actives 1.4% (n = 400,000) | KB-3-1 viability, CellTiter-Glo ATP luminescence, 72 h; note: % is set by controls: 0 for no effect and ±100 for the full control effect; nearly all actives have a fitted effect of over 60% in size
#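 Cytotoxicity measured as CellTiter-Glo luminescence after 72 h at 37 C. Compound titrations were pinned onto drug-naive KB-3-1 parental adenocarcinoma cells grown in DMEM with 10% FBS, and normalized data fitted to concentration-response curves.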
# SW480 rereplic: inducers of DNA re-replication in SW480 colon cancer cells | SW480 DNA re-replication, Hoechst DNA content imaging, 48 h | Potency, µM (titrated, usually from 46.1 µM), for the others: at the highest dose re-replication activation, usual class: activators | actives 1.8% (n = 340,000); note: % of control where 0% means no effect; nearly all actives have a fitted effect of over 55% in size
#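 Image-based read-out: total Hoechst fluorescence of nuclei (405 nm excitation, 500-530 nm emission), with hits raising the fraction of high-intensity nuclei. SW480 colon cells incubated 48 hr with compounds at 37 C.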
# MCF10A rereplic: DNA re-replication induction in MCF 10a cells; MCF 10A DNA re-replication, Hoechst nuclear intensity, 48 h; Potency, µM (doses to about 46.1 µM), inactives show at the top dose activity, positive = re-replication, most hits filed as activators; actives 2.9% (n = 350,000); note: % of control where 0% means no effect; nearly all actives have a fitted effect of over 50% in size
# HT1080 IDH1KD tx: toxicity to HT-1080 IDH1 knockdown cells (counter line); Potency, µM (top dose mostly 46.1 µM), for the others: at the top dose activity, negative = toxicity, hits mostly cytotoxic; actives 2% (n = 360,000); HT-1080 IDH1 knockdown viability, ATP luminescence, 48 h;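 note: 0% = DMSO wells and -100% = cell-free medium wells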
#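 Assay cells: HT-1080 with IDH1 knockdown, 750 per well, RPMI/5% FBS. Exposure: 48 h at 37 °C following 2 h pre-incubation. Read: CellTiter-Glo luminescence; fitted concentration-response, curve class assigned.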
# KB-V1 MDR tox: KB-V1 MDR subline cytotoxicity; actives 3.4% (n = 400,000); KB-V1 MDR cells viability, CellTiter-Glo, 72 h; Potency, µM (titrated, usually from 46.1 µM), most hits filed as cytotoxic; note: % is set by controls: 0 for no effect and ±100 for the full control effect; nearly all actives have a fitted effect of over 60% in size
#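 Potencies derive from concentration-effect curves fitted to normalized luminescence (CellTiter-Glo) of KB-V1 cells treated for 72 h at 37 degrees C in phenol-red-free DMEM containing 10% FBS.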
# HT1080-NT tox: kills 2HG-producing HT-1080-NT fibrosarcoma cells | actives 1.6% (n = 360,000) | Potency, µM (series often up to 46.1 µM), inactives show at the highest dose activity, negative = less viability, hits mostly cytotoxic | HT-1080-NT fibrosarcoma viability, CellTiter-Glo ATP luminescence, 48 h;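 note: NT is the 2HG producing partner of a matched IDH1 knockdown line; 0% = DMSO-treated cells and -100% = media-only wells without cells; nearly all actives have a fitted effect of over 55% in size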
#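 Viability of the 2HG-overproducing fibrosarcoma line after 48 hours of compound exposure at 37 degrees C was determined by luminescence with CellTiter-Glo, and concentration-effect curves were then fitted and categorized.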
# Starred values were filed as active, the others as inactive; i = inactive; ? = inconclusive; . = not tested or not shown; ! = not confirmed by another sample; [ ] = remark or other dose. Sampled rows, rich in hits. Any-hit rate of the full collection: about 7.9%. Calls come from the whole dose curve; as a rule, active = well fitted curve in the direction sought with a large enough effect; inconclusive = small, poorly fitted or top-dose-only effect, or another doubt; inactive = no such curve, though single readings can be large; an effect the other way counts as inactive or inconclusive. Potency is the fitted concentration of half-maximal effect.
SMILES,KB-3-1 cytotox,SW480 rereplic,MCF10A rereplic,HT1080 IDH1KD tx,KB-V1 MDR tox,HT1080-NT tox
O=C(Nc1ccc(F)cc1)N1CCN(c2ccccc2F)CC1,i,.,.,.,i,.
O=C(Nc1cc(F)cc(F)c1)c1ccc(NCCc2ccccc2)c([N+](=O)[O-])c1,i,-10%,17%,-18%,i,-23%
O=C1Nc2ccccc2-n2nnnc2C1N1CCN(c2ccc(C(F)(F)F)cn2)CC1 (stereo unspecified),?,.,.,7%,21µM*,13%
COc1ccc(-c2cc(C(=O)N3CCN(c4ncccn4)CC3)c3ccccc3n2)cc1OC,i,8.2µM*,29%,-2%,i,-15%
CCCCn1nc(NC(=O)CC(C)C)c2cc3cc(OC)ccc3nc21,i,12µM*,15µM*,3%,i,4%
Cc1cccc(NC(=O)CN2CCN(CC(=O)Nc3cccc(C)c3)CC2)c1,i,1%,21µM*,14%,?,-2%
CC(=O)N(c1ccc(N(C(C)=O)S(=O)(=O)c2cccs2)cc1)S(=O)(=O)c1cccs1,i,-1%,15%,-6%,i,1%
Cc1ccc(-c2nnc(NCc3nc4ccccc4[nH]3)c3ccccc23)cc1S(=O)(=O)N1CCCCC1,i,4%,?,4%,i,-4%
Cc1ccnc2c1ccc1cccnc12,?,-406%,?,?,?,?
C/C(Cl)=C\Cn1c(NCCc2ccccc2)nc2c1c(=O)n(C)c(=O)n2C,i,21%,18µM*,12%,?,-1%
Cc1ccc(NC(=O)CN(C)C(=O)COC(=O)COc2cc(C)cc(C)c2)cc1,i,.,.,10%,i,14%
COC(=O)N/N=C/c1ccc(-c2cc(Cl)ccc2Cl)o1,?,-3%,?,2%,21µM*,-2%
Cc1cccn2c(=O)c3cc(C(=O)NC4CCCCC4)c(=N)n(Cc4ccc(F)cc4)c3nc12,i,1.3µM*,?,-8%,i,-3%
COc1cc(OC)c(OC)cc1/C=C/c1nc2cc3ccccc3cc2c(=O)n1-c1ccc(F)cc1F,12µM*,.,.,.,i,.
CSc1ccc(NC(=O)N2CCN(c3nc4ccccc4s3)CC2)cc1,?,2%,4%,-5%,2.6µM*,2%
CC(C)(C)OC(=O)NCCCC[C@@H](C(=O)N1CCN(C(=O)OC(C)(C)C)CC1)n1cc(C(CO)NC(=O)OC(C)(C)C)nn1 (stereo partly specified),i,3%,-8%,7%,?,2%
COc1ccc(C/C(O)=C(\C#N)c2nc3ccccc3[nH]2)cc1OC,i,-2%,12%,-7%,i,-1%
CCCCCCCCCCCCCCC[C@@H](O)[C@@H](N)CO,i,-75%,-22%,21%,?,18µM*
COc1cccc(OC)c1OCCCNC1CCCC1,i,6.5µM*,-3%,0%,i,-15%
COc1ccccc1C=NC(CO)C(O)c1ccc([N+](=O)[O-])cc1 (stereo unspecified),i,-4%,-3%,0%,?,-6%
COc1ccc(-c2ccc3c(N)c(C(=O)NC(C)C)sc3n2)cc1OC,?,18µM*,18µM*,-21%,i,-15%
CCN(CC)c1ccc(NC(=O)c2cc(C)nc3c2c(C)nn3-c2cccc(F)c2)c(C)c1,i,.,.,.,?,.
CCOC(=O)N1CCN(C(=O)/C(=C/c2ccc(OC)c(OC)c2)NC(=O)c2ccccc2)CC1,i,?,-42%,6%,i,10%
CC(C)OC(=O)c1cccc(NC(=O)c2ccccc2)c1,i,6%,?,-6%,12µM*,-3%
Cc1cc(C(=O)OCC(=O)NCc2cccs2)c2ccccc2n1,i,28%,10%,4%,i,-2%
SMILES,KB-3-1 cytotox,SW480 rereplic,MCF10A rereplic,HT1080 IDH1KD tx,KB-V1 MDR tox,HT1080-NT tox
CSc1ncnc2c1ncn2CCCNC1CCN(Cc2ccccc2)CC1,i,.,.,-27%,?,-4%
c1cnc2c(c1)ccc1cccnc12,?,?,?,7.3µM*,?,7.3µM*
CCCCOCCCNCC(=O)Nc1ccc(S(N)(=O)=O)cc1,i,2%,1%,5%,i,4%
COc1ccc(-c2nnc(SCC(=O)c3cccs3)o2)cc1,i,-6%,?,-2%,i,0%
CC(C)CCn1c(NCCc2ccccc2)nc2c1c(=O)n(C)c(=O)n2C,?,-3%,20%,?,13µM*,-30%
CC(C)NCC(O)COC1CCC(C(C)(C)C)CC1 (stereo unspecified),23µM*,?,24%,?,?,-30%
COc1ccccc1-c1cn[nH]c1-c1ccc(OCc2ccccc2)cc1O,?,?,23µM*,?,i,-18%
CC[C@@]12C(=O)N(c3cccc(F)c3)C(=O)N1[C@H](c1ccc(F)cc1)[C@@H]1C(=O)N(C3CCCCC3)C(=O)[C@@H]12,?,-24%[9.22 µM],?,0%,?,0%
COc1cc2c(cc1NC(=O)CCCCCN1C(=O)CCC1=O)oc1ccccc12,i,6%,1%,-19%,7.3µM*,-3%
CCN(CC)CC(=O)Nc1ccc2c(c1)Nc1ccccc1CC2,?,1%[9.22 µM],1%,?,?,11µM*
O=C(c1c(O)c2ccccc2oc1=O)C1CCCCC1,?,7%,?,?,15µM*,?
CNCc1ccccc1Sc1ccc(O)c(O)c1,i,?,?,?,23µM*,-11%
COc1ccc(-c2cc(C(F)(F)F)nc(N3CCN(C)CC3)n2)cc1OC,?,12%,20%,?,16µM*,?
CC(C)n1c(=S)[nH]c2scc(-c3cccs3)c2c1=O,i,-2%,6.5µM*,-13%,i,-24%
CCN1CCN(c2nc(Nc3cccc(OC)c3)nc(N)c2[N+](=O)[O-])CC1,?,16µM*,28%,?,i,?
CNc1ncnc2c1ncn2[C@@H]1O[C@H](CO)[C@@H](O)[C@H]1O,i,0%,20%,12%,i,14%
Cc1ccn2c(NC3CCCCC3)c(-c3ccc(C)o3)nc2c1,.,.,.,-24%,.,?
CCC(=O)c1ccc(OCC(=O)N(CC)CC(=O)Nc2ccccc2OC)cc1,i,-8%,-6%,11%,16µM*,-1%
CCCC(CCC)=NNc1ccc(S(=O)(=O)Nc2ccccc2OC)cc1[N+](=O)[O-],i,2%,?,4%,12µM*,3%
O=C(CSc1nnc(-c2ccco2)c(-c2ccco2)n1)Nc1ccccc1,i,-9%,8%,-1%,i,-5%
C/C(=N\NC(=O)C(=O)Nc1cccc(Cl)c1C)c1ccncc1,i,-5%,-1%,?,21µM*,12%

# Assay outcomes from PubChem BioAssay.
